Compounds without any hit were thinned out: in the full panel of roughly 83,000, 20% have a hit.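 For each line, cells grew in 96-well plates with the test compound present at a single concentration for 48 hours.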 Calls of active or inactive are those of the source. Rule for the calls: active = growth percent below 10; inactive = the rest.
How the values were obtained:
Assay in all cases: NCI-60 one-dose screen, 48 h (100 = growth as untreated, 0 = no growth, -100 = all killed)
Settings in all cases: 10 µM
NCI-H23 lung = tested on: NCI-H23 lung
NCI-H226 lung = tested on: NCI-H226 lung
NCI-H460 lung = tested on: NCI-H460 lung
HOP-92 NSCLC = tested on: HOP-92 NSCLC
NCI-H522 lung = tested on: NCI-H522 lung
A549/ATCC NSCLC = tested on: A549/ATCC NSCLC
786-0 renal = tested on: 786-0 renal
COLO 205 colon = tested on: COLO 205 colon
DU-145 prostate = tested on: DU-145 prostate
K-562 leukemia = tested on: K-562 leukemia
MDA-MB-231 breast = tested on: MDA-MB-231 breast
RXF 393 renal = tested on: RXF 393 renal
SF-268 CNS = tested on: SF-268 CNS
SF-295 CNS = tested on: SF-295 CNS
SF-539 CNS = tested on: SF-539 CNS
UACC-257 melanoma = tested on: UACC-257 melanoma
M14 melanoma = tested on: M14 melanoma
HOP-62 NSCLC = tested on: HOP-62 NSCLC
MALME-3M melanoma = tested on: MALME-3M melanoma

Row | Structure (SMILES) | growth (NCI-H23 lung) | growth (NCI-H226 lung) | growth (NCI-H460 lung) | growth (HOP-92 NSCLC) | growth (NCI-H522 lung) | growth (A549/ATCC NSCLC) | growth (786-0 renal) | growth (COLO 205 colon) | growth (DU-145 prostate) | growth (K-562 leukemia) | growth (MDA-MB-231 breast) | growth (RXF 393 renal) | growth (SF-268 CNS) | growth (SF-295 CNS) | growth (SF-539 CNS) | growth (UACC-257 melanoma) | growth (M14 melanoma) | growth (HOP-62 NSCLC) | growth (MALME-3M melanoma)
1 | COc1ccc(-c2nn(-c3cccc(Cl)c3)cc2-c2c(C#N)c(=O)n3[nH]c(-c4ccccc4)nc3c2C#N)cc1 | 81.1% (inactive) | 88% (inactive) | 105% (inactive) | 93.3% (inactive) | 72.4% (inactive) | 98.9% (inactive) | 89.4% (inactive) | 123% (inactive) | 102% (inactive) | 78.3% (inactive) | 87.1% (inactive) | 95.9% (inactive) | 101% (inactive) | 58.8% (inactive) | 100% (inactive) | 110% (inactive) | 109% (inactive) | – | –
2 | CCCCCCCCCCCC[n+]1c(C)cc(N)c2ccccc21 | -36.8% (active) | 11.1% (inactive) | – | -6.03% (active) | -29.7% (active) | 57% (inactive) | 0.277% (active) | -66.7% (active) | 24.2% (inactive) | -39.5% (active) | -3.36% (active) | -27.7% (active) | 19.6% (inactive) | -1.01% (active) | 16.5% (inactive) | -17.8% (active) | -33.5% (active) | 3.61% (active) | –
3 | O=[N+]([O-])c1ccc(/C(=C/c2ccccc2)[n+]2ccccc2)cc1 | 113% (inactive) | 105% (inactive) | 103% (inactive) | – | – | 99.7% (inactive) | 104% (inactive) | 114% (inactive) | 127% (inactive) | 91.9% (inactive) | 111% (inactive) | 105% (inactive) | 128% (inactive) | 102% (inactive) | 107% (inactive) | 101% (inactive) | 114% (inactive) | 110% (inactive) | 125% (inactive)
4 | CCn1c(CSc2nc3ccccc3c(=O)n2CCc2ccccc2)n[nH]c1=S | 65.6% (inactive) | 78.1% (inactive) | 96.5% (inactive) | 85.9% (inactive) | -5% (active) | 84.6% (inactive) | 81.7% (inactive) | 105% (inactive) | 113% (inactive) | 71.6% (inactive) | 82.8% (inactive) | 85.2% (inactive) | 98.4% (inactive) | – | 99.8% (inactive) | 88.5% (inactive) | – | – | 97.2% (inactive)
5 | C=C(NC(=O)C(=C)NC(=O)c1csc(C2=NC3c4csc(n4)C4NC(=O)c5csc(n5)C(C(C)(O)C(C)O)NC(=O)C5CSC(=N5)C(=CC)NC(=O)C(C(C)O)NC(=O)c5csc(n5)C3(CC2)NC(=O)C(C)NC(=O)C(=C)NC(=O)C(C)NC(=O)C(C(C)CC)NC2C=Cc3c(C(C)O)cc(nc3C2O)C(=O)OC4C)n1)C(N)=O (stereo not drawn) | 43.2% (inactive) | -59.6% (active) | 66.2% (inactive) | 16.2% (inactive) | – | 72.2% (inactive) | 8.49% (active) | -14.3% (active) | 65.5% (inactive) | – | 9.76% (active) | -41.3% (active) | 27.1% (inactive) | – | 1.63% (active) | 26.4% (inactive) | 2.27% (active) | – | 26.9% (inactive)
6 | Cc1cc(C(C#N)c2ccc(Cl)cc2)c(Cl)cc1NC(=O)c1cc(I)cc(I)c1O (stereo not drawn) | 10.4% (inactive) | 45.4% (inactive) | 24.1% (inactive) | -12.1% (active) | – | 71.3% (inactive) | 20.8% (inactive) | 53.5% (inactive) | 72.7% (inactive) | – | 46.6% (inactive) | 48.9% (inactive) | 33.7% (inactive) | -20.9% (active) | 31.5% (inactive) | 71.3% (inactive) | 32.3% (inactive) | – | 58.1% (inactive)
7 | COc1ccc2nc(Cl)c(Cn3nnc(Cc4ccccc4)n3)cc2c1 | 32.5% (inactive) | 39% (inactive) | 40% (inactive) | – | 38% (inactive) | 31.5% (inactive) | 47.5% (inactive) | 24.9% (inactive) | 61.6% (inactive) | 32.9% (inactive) | 50.7% (inactive) | 60.2% (inactive) | 51.5% (inactive) | 37.4% (inactive) | 67.5% (inactive) | – | 30.3% (inactive) | – | 34.4% (inactive)
8 | CCCCc1oc2ccccc2c1C(=O)c1cc(I)c(OCCN(CC)CC)c(I)c1 | -38.9% (active) | -36% (active) | -76.7% (active) | -68.7% (active) | – | 9.9% (active) | -90.5% (active) | -79.8% (active) | 34.1% (inactive) | – | -79.8% (active) | -70.3% (active) | 30.8% (inactive) | -66.7% (active) | -19% (active) | -61% (active) | -75.3% (active) | – | -72.6% (active)
9 | COCCn1cc(-c2nc(-c3cccnc3)cs2)c2cc(F)ccc21 | 94% (inactive) | 91.5% (inactive) | 92.7% (inactive) | – | 70.6% (inactive) | 90.1% (inactive) | 90.8% (inactive) | 104% (inactive) | 90.4% (inactive) | 95.2% (inactive) | 92.3% (inactive) | 99.5% (inactive) | 90.7% (inactive) | 95.6% (inactive) | 80.9% (inactive) | – | – | – | 99.8% (inactive)
10 | CO[C@H]1CC(O[C@@H]2/C(C)=C/C[C@@H]3C[C@@H](C[C@]4(C=C[C@H](C)[C@@H](C5CCCCC5)O4)O3)OC(=O)[C@@H]3C=C(C)[C@@H](O)[C@H]4OC/C(=C\C=C\[C@@H]2C)[C@]43O)O[C@@H](C)C1O[C@H]1C[C@H](OC)[C@@H](O)[C@H](C)O1 (stereo partly drawn) | -63.7% (active) | -85.8% (active) | -86.7% (active) | -82.9% (active) | – | -79.7% (active) | -80.3% (active) | -64.7% (active) | -98.4% (active) | – | -81.1% (active) | -95.5% (active) | -81.5% (active) | -84.6% (active) | -72.3% (active) | -84% (active) | -88% (active) | – | -68.1% (active)
11 | COc1cc2c3c(n(C4CCN(C)CC4)c(=O)c2cc1OC)-c1cc2c(cc1C3=O)OCO2 | 52.4% (inactive) | 60.8% (inactive) | 19.8% (inactive) | – | 8.85% (active) | 55% (inactive) | 55.4% (inactive) | 59.5% (inactive) | 78.4% (inactive) | 81.2% (inactive) | 43.6% (inactive) | 68.2% (inactive) | 50.5% (inactive) | 46.7% (inactive) | -55.5% (active) | – | – | – | 89.5% (inactive)
12 | CC(=O)O[C@@]12CO[C@@H]1C[C@H](O)[C@@]1(C)C(=O)[C@H](O)C3=C(C)[C@@H](OC(=O)[C@H](O)[C@@H](NC(=O)OC(C)(C)C)c4ccccc4)C[C@@](O)([C@@H](OC(=O)c4ccccc4)C12)C3(C)C (stereo partly drawn) | 31.8% (inactive) | 61.5% (inactive) | 12.1% (inactive) | 56.3% (inactive) | – | 38.8% (inactive) | 54% (inactive) | 0.921% (active) | -10.4% (active) | – | 45.5% (inactive) | 23.7% (inactive) | 51.8% (inactive) | -23% (active) | 23% (inactive) | 74% (inactive) | 36% (inactive) | – | 76.5% (inactive)
13 | Cc1nc2n(c(=O)c1CCN1CCC(c3noc4cc(F)ccc34)CC1)CCC[C@@H]2O | 92.1% (inactive) | 99.6% (inactive) | 105% (inactive) | 97.9% (inactive) | – | 99.3% (inactive) | 107% (inactive) | 96.7% (inactive) | 105% (inactive) | – | 90.5% (inactive) | 108% (inactive) | 102% (inactive) | 87% (inactive) | 98.5% (inactive) | 96.2% (inactive) | 104% (inactive) | – | 89.6% (inactive)
14 | N#CC1=CC2CN(Cc3ccccc3)C1C1C(=O)N(c3ccccc3)C(=O)C21 (stereo not drawn) | 88% (inactive) | 97.7% (inactive) | 101% (inactive) | – | 106% (inactive) | 95.5% (inactive) | 102% (inactive) | 98.2% (inactive) | 105% (inactive) | 92.4% (inactive) | 106% (inactive) | 103% (inactive) | 107% (inactive) | 98.7% (inactive) | 98.5% (inactive) | 97.5% (inactive) | – | – | 111% (inactive)
15 | CCc1cc(Cl)c(OC)c(C(=O)NCC2CCCN2CC)c1O (stereo not drawn) | 85.5% (inactive) | 94.7% (inactive) | 104% (inactive) | 65.8% (inactive) | – | 95.6% (inactive) | 97.8% (inactive) | 103% (inactive) | 102% (inactive) | – | 50.6% (inactive) | 73% (inactive) | 98.2% (inactive) | 85% (inactive) | 103% (inactive) | 87.7% (inactive) | 103% (inactive) | – | 108% (inactive)
16 | CC(=O)[C@@]12O[C@](C)(c3ccccc3)O[C@@H]1CC1C3CCC4=CC(=O)CC[C@]4(C)C3CC[C@@]12C (stereo partly drawn) | 54.4% (inactive) | 78.5% (inactive) | 68.4% (inactive) | 76.2% (inactive) | – | 70.7% (inactive) | 67.9% (inactive) | 81.7% (inactive) | 97.1% (inactive) | – | 94.4% (inactive) | 88.9% (inactive) | 77.4% (inactive) | 44.4% (inactive) | 91.6% (inactive) | 73.2% (inactive) | 87% (inactive) | – | 85.2% (inactive)
17 | CCc1c2c(nc3ccc(OC(=O)N4CCC(N5CCCCC5)CC4)cc13)-c1cc3c(c(=O)n1C2)COC(=O)[C@]3(O)CC | 5.19% (active) | 7.44% (active) | 5.87% (active) | 72.3% (inactive) | – | 39.6% (inactive) | -47.7% (active) | 58.1% (inactive) | -5.72% (active) | – | 102% (inactive) | 37.7% (inactive) | 12.5% (inactive) | -24.5% (active) | -22.1% (active) | 57.6% (inactive) | 2.35% (active) | – | 36.2% (inactive)
18 | CC(C)Cc1ccc([C@H](C)C(=O)O)cc1 | 105% (inactive) | 112% (inactive) | 106% (inactive) | 79% (inactive) | – | 102% (inactive) | 106% (inactive) | 113% (inactive) | 122% (inactive) | – | 108% (inactive) | 114% (inactive) | 111% (inactive) | 99% (inactive) | 104% (inactive) | 107% (inactive) | 101% (inactive) | – | 107% (inactive)
